The supplement of paper PMC11732987, “Enantioselective OTUD7B fragment discovery through chemoproteomics screening and high-throughput optimisation” (Communications Chemistry, 2025)

Experiments:
Experiment in all cases: log2 ratio of Biotin-Ahx-Ub-VS probe labelling (fragment/DMSO); higher = less target engagement (more negative = stronger competition), active = hit call of the paper (q ≤ 0.05, log2 ratio ≤ -1)
Conditions in all cases: compound concentration: 200 uM; treatment time: 3 h
USP42 = target: T1, USP42 (UniProt Q9H9J4)
T1 sequence (whole entry): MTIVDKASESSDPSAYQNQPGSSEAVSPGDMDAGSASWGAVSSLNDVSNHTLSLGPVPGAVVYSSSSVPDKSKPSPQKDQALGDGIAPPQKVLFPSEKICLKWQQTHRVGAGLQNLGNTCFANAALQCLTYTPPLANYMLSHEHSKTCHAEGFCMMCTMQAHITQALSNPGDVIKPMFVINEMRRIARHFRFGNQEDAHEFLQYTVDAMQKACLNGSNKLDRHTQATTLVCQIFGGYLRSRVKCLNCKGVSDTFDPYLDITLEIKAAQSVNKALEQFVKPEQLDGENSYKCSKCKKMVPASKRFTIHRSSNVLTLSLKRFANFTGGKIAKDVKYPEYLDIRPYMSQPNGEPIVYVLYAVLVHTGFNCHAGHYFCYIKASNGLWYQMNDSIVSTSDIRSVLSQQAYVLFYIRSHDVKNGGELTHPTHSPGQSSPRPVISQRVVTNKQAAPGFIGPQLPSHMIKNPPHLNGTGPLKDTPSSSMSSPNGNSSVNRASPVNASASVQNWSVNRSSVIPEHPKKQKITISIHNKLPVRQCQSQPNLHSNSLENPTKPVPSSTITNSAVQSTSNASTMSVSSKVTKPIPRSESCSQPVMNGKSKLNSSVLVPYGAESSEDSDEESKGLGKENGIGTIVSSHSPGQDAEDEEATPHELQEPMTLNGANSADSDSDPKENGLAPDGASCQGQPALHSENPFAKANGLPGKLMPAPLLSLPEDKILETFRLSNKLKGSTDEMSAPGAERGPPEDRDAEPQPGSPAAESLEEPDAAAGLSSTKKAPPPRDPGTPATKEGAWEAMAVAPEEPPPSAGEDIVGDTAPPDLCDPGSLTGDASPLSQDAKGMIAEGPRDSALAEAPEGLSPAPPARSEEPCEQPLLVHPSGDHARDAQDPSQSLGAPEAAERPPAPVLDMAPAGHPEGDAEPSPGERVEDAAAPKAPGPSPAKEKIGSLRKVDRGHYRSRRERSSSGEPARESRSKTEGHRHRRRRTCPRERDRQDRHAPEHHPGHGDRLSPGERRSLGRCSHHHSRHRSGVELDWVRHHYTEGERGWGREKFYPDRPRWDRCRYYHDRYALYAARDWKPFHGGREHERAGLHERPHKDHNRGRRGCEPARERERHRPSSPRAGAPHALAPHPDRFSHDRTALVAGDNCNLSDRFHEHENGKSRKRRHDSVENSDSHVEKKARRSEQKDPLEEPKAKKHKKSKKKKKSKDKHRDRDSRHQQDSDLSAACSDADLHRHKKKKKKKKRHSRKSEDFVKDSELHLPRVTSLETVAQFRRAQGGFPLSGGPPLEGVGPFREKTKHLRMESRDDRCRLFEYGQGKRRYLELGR
Summary of the method: (§1)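 Labelled DUBs from HEK293T lysate were NeutrAvidin-enriched, digested with LysC and trypsin, and run by diaPASEF LC-MS/MS. Before that, each 495 µg sample in Tris/CHAPS/IGEPAL buffer with protease inhibitors was treated in triplicate with fragment at 200 µM or vehicle for 3 h, then with Biotin-Ahx-Ub-VS at 0.5 µM final for 1 h. Values are average log2 ratios of fragment over vehicle by unpaired t-test, based on global-median-normalised Spectronaut label-free quantities from proteins with ≥2 unique peptides.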

USP46 = USP46 (UniProt P62068)
Chain of USP46 (P62068 whole entry): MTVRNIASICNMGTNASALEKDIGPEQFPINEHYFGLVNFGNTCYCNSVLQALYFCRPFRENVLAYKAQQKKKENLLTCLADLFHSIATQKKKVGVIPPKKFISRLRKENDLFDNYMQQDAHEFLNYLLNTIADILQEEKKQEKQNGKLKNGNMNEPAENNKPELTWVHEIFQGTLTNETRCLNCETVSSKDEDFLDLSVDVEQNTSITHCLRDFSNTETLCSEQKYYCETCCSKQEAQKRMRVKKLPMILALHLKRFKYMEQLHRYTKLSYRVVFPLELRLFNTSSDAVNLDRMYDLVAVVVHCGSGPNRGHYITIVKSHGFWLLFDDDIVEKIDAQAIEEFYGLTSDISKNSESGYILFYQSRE
Summary of the method: as §1

USP47 = target: T2, USP47 (UniProt Q96K76)
T2 sequence (whole entry): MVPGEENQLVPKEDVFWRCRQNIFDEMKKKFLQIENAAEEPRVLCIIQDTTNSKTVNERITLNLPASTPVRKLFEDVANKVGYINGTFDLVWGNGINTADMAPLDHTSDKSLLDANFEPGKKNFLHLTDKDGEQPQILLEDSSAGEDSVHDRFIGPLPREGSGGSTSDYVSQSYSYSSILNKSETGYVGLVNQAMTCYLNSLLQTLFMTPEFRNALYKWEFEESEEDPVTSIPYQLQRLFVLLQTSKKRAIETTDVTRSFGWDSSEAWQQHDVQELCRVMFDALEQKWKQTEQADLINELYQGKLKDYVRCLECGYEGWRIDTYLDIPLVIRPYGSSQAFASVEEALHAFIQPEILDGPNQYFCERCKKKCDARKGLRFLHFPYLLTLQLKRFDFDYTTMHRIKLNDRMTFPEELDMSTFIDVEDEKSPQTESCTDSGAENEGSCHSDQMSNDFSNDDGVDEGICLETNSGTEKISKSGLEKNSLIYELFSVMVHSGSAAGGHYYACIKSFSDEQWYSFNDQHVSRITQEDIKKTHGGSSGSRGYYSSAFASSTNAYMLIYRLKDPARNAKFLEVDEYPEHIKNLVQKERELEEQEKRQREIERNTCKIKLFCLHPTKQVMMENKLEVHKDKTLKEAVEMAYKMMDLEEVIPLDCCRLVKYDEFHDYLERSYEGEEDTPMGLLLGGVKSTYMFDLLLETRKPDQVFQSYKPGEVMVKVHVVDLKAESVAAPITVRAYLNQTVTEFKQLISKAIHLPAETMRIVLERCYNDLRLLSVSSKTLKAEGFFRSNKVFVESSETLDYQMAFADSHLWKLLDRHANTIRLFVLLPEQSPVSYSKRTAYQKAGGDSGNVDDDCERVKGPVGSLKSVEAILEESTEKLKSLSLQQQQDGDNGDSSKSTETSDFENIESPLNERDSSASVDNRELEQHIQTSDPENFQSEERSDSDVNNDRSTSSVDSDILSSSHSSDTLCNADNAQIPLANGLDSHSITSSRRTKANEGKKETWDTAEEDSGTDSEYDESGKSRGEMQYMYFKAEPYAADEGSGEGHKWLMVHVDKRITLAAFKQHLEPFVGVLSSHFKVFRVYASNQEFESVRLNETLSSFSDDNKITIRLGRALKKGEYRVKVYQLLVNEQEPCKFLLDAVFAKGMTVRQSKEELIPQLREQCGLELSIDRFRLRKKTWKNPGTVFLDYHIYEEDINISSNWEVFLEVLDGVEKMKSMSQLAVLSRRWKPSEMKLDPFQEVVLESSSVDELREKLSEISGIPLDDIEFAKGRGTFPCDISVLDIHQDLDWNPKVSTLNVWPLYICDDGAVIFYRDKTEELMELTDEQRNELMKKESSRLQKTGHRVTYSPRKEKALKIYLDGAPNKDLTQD
Summary of the method: as §1

USP48 = target: T3, USP48 (UniProt Q86UV5)
T3 sequence (whole entry): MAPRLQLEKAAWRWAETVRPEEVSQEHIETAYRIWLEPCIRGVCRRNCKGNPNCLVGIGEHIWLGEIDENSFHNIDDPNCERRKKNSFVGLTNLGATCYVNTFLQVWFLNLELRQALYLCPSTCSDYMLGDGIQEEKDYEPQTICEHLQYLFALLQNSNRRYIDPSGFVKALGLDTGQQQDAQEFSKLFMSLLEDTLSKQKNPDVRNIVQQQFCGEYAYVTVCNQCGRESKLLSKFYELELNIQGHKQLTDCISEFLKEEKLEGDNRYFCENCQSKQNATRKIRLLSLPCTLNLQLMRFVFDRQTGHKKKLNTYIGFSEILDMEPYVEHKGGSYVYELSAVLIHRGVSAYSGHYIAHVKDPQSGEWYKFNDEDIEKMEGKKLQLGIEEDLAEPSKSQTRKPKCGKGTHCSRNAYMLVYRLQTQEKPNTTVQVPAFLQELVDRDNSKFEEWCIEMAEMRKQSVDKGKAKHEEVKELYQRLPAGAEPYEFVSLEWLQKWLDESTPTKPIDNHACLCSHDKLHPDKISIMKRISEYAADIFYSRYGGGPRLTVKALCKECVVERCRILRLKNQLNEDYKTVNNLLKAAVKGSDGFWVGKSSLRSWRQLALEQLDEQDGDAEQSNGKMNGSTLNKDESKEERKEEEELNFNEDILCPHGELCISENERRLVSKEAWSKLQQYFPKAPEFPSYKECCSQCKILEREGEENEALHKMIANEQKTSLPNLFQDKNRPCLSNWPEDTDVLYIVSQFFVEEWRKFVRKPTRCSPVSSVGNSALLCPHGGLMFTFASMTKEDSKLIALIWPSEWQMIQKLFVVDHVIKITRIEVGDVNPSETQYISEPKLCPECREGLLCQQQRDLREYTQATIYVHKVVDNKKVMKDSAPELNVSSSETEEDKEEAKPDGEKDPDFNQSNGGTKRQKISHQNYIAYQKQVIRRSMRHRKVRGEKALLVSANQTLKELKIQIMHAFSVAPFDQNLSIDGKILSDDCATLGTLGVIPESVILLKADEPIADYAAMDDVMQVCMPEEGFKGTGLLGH
Summary of the method: as §1

USP5 = target: T4, USP5 (UniProt P45974)
T4 sequence (whole entry): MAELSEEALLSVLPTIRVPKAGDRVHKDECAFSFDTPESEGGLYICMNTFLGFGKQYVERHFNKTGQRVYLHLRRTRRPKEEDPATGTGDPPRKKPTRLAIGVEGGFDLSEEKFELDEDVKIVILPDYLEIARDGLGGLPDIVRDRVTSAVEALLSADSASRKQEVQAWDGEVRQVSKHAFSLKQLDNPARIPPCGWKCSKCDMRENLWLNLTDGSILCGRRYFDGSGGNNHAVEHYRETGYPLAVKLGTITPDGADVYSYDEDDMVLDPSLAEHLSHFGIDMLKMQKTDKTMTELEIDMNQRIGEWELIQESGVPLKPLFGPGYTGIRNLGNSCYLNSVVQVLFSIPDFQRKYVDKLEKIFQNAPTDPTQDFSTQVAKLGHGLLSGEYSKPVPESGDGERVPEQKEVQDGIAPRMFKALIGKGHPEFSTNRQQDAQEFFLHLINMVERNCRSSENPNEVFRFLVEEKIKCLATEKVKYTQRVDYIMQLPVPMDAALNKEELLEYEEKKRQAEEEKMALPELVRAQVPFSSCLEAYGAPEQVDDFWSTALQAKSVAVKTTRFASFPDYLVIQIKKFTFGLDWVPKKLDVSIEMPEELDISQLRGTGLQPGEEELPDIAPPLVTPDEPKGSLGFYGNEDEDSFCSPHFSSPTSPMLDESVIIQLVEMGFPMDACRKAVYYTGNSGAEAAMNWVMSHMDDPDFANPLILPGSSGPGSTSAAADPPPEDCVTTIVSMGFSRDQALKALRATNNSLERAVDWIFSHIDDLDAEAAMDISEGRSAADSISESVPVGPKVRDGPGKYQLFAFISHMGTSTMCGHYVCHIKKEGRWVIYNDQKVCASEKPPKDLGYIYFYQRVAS
Summary of the method: as §1

USP54 = USP54 (UniProt Q70EL1)
Chain of USP54 (Q70EL1 whole entry): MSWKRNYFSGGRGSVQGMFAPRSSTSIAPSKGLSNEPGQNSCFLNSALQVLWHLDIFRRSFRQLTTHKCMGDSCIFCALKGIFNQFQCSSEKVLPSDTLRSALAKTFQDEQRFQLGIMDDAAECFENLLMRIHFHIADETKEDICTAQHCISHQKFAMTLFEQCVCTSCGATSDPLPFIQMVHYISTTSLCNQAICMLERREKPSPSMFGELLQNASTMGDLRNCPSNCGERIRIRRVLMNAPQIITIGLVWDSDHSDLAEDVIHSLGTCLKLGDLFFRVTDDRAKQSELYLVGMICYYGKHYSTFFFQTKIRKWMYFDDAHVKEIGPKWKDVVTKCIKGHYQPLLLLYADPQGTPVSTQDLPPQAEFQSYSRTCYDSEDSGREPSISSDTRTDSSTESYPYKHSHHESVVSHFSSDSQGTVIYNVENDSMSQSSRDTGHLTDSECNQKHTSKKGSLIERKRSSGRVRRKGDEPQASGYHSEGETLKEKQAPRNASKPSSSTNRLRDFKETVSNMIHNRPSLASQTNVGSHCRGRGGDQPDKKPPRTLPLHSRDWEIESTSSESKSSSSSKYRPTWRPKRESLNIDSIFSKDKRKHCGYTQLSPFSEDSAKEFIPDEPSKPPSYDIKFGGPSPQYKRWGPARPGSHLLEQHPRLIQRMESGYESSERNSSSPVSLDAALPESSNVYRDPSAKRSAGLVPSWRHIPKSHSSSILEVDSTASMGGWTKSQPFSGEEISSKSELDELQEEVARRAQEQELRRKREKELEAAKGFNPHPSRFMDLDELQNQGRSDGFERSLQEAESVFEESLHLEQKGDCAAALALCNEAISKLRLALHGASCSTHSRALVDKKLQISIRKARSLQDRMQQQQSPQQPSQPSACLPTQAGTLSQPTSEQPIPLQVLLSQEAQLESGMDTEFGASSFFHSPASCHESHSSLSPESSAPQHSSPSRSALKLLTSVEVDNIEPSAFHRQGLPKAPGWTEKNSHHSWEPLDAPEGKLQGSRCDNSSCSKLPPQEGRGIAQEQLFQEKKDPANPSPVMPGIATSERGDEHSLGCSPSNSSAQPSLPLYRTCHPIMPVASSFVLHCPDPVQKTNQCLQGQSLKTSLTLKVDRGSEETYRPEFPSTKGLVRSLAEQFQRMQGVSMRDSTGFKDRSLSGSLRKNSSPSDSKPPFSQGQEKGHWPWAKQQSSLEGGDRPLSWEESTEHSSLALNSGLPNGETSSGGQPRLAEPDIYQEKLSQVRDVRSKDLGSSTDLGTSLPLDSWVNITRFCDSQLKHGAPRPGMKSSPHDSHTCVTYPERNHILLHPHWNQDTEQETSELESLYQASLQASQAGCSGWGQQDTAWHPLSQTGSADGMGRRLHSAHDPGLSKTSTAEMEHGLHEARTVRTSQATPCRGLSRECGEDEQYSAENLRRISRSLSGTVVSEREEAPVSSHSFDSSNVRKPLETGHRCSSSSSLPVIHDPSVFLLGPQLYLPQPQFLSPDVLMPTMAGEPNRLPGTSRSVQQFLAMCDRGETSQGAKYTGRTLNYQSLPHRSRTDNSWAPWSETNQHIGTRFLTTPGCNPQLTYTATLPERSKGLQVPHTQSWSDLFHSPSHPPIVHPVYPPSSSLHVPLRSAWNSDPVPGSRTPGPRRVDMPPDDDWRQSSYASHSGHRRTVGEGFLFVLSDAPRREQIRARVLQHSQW
Summary of the method: as §1

USP7 = USP7 (UniProt Q93009)
Chain of USP7 (Q93009 whole entry, looked up): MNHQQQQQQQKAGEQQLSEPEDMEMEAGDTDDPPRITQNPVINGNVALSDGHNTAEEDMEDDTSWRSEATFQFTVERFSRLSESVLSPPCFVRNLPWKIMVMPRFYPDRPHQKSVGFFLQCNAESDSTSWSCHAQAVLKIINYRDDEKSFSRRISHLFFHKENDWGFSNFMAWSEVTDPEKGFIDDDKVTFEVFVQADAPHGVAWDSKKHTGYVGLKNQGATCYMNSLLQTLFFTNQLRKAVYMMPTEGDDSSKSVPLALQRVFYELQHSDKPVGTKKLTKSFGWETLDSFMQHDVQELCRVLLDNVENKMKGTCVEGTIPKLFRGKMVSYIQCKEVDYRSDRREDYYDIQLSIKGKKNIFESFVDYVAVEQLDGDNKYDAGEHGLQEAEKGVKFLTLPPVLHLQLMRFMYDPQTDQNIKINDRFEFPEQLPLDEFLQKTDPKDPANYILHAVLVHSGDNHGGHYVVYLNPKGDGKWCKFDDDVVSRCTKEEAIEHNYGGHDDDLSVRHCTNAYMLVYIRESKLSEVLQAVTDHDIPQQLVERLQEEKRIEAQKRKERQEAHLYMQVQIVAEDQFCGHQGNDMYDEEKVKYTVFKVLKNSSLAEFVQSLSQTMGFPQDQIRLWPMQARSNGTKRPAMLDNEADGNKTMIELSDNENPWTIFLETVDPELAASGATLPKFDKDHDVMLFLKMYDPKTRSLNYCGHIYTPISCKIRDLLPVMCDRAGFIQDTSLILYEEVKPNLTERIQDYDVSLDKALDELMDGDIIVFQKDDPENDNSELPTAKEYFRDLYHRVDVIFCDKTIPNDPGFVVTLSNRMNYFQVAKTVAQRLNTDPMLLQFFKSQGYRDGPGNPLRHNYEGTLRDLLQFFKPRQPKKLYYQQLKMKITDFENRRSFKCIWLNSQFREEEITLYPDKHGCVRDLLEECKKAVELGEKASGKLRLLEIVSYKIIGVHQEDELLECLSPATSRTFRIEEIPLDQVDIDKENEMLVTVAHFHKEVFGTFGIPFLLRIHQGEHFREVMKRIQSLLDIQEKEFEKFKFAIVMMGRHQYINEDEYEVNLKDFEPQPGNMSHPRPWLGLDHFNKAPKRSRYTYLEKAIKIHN
Summary of the method: as §1

USP8 = target: T5, USP8 (UniProt P40818)
T5 sequence (whole entry): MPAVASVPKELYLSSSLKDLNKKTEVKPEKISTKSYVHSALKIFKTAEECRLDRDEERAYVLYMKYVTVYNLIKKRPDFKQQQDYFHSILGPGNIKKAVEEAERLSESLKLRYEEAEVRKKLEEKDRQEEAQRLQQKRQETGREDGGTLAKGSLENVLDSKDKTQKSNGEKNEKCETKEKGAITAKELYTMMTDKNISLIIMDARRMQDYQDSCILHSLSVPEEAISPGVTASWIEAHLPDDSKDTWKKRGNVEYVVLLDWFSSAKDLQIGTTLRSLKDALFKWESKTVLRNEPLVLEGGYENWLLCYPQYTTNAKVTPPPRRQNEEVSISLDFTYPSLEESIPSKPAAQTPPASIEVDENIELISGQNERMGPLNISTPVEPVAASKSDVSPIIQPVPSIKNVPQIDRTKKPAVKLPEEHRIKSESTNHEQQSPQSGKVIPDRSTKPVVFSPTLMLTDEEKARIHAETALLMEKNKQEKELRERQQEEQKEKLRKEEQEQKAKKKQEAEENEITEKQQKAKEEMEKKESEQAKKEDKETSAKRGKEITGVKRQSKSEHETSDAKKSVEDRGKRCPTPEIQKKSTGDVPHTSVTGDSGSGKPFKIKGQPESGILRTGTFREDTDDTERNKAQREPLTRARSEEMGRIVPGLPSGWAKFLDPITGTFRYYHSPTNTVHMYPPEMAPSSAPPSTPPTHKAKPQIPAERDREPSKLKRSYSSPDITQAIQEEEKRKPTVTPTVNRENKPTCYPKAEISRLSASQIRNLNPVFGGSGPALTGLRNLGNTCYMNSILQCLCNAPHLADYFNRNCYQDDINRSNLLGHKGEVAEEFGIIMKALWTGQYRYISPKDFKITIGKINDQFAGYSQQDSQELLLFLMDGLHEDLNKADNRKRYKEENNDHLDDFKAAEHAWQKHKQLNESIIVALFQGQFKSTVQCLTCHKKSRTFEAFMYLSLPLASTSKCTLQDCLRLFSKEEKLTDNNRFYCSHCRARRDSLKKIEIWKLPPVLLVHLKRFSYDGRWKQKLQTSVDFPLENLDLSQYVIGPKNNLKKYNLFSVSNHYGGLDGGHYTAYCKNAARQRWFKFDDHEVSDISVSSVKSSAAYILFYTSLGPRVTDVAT
Summary of the method: as §1

USP9X = USP9X (UniProt Q93008)
Summary of the method: as §1

UniProt O00487 = target: UniProt O00487
Chain of UniProt O00487 (O00487 whole entry): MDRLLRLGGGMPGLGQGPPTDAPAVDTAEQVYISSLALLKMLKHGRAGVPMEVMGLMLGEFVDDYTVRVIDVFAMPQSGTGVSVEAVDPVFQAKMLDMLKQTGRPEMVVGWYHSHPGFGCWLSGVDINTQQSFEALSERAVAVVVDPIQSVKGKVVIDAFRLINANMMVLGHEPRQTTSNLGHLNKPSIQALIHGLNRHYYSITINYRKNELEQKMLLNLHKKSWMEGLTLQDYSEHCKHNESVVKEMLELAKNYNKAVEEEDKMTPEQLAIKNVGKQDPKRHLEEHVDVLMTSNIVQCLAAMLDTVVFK
Summary of the method: as §1

Measured: log2 ratio of Biotin-Ahx-Ub-VS probe labelling

O=C(CCl)NC1CCC(C(F)(F)F)CC1 (stereo not given)
inactive: USP42 0.589 | USP46 -0.0439 | USP47 -0.0726 | USP48 -0.174 | USP5 -0.36 | USP54 0.0395 | USP7 -0.303 | USP8 -0.0509 | USP9X -0.178 | UniProt O00487 -0.185
